About 2,000 (36%) of roughly 5,500 compounds were called active. Inconclusive results (about 18%) are left out. The list shows a part of the results. Unmarked numbers belong to inactive results. Cut-off read from the data, not from the text of the source: active = normalized growth mostly below about 0.91 (no sharp cut-off); inconclusive = no clear call, values can overlap the other calls; inactive = mostly above about 0.92.
Experiment: chemical genetic growth profiling, strain panel (AID 1159580);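 note: tested at 20 µM; growth read once vehicle control cultures reached saturation at 30 °C; 1 = growth at the plate median or of vehicle wells; lower values mean less growth of the strain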
Conditions: S. cerevisiae deletion strains, growth OD
[1] = locus YAR019C, strain CDC15, hits give low values
[2] = locus YBL105C, strain PKC1, hits give low values
[3] = locus YBR135W, strain CKS1, hits give low values
[4] = locus YBR136W, strain MEC1, hits give low values
[5] = locus YBR160W, strain CDC28, hits give low values
[6] = locus YDL017W, strain CDC7, hits give low values
[7] = locus YDL028C, strain MPS1, hits give low values
[8] = locus YDL101C, strain DUN1, hits give low values
[9] = locus YDL108W, strain KIN28, hits give low values
[10] = locus YDL132W, strain cdc53, hits give low values
[11] = locus YDL214C, strain PRR2, hits give low values
[12] = locus YDR052C, strain DBF4, hits give low values
[13] = locus YDR054C, strain cdc34, hits give low values
[14] = locus YDR226W, strain ADK1, hits give low values
[15] = locus YDR477W, strain SNF1, hits give low values
[16] = locus YER123W, strain YCK3, hits give low values
[17] = locus YER133W, strain GLC7, hits give low values
[18] = locus YFL009W, strain cdc4, hits give low values
[19] = locus YFL029C, strain CAK1, hits give low values
[20] = locus YFR003C, strain YPI1, hits give low values
[21] = locus YFR019W, strain FAB1, hits give low values
[22] = locus YFR028C, strain CDC14, hits give low values
[23] = locus YGR040W, strain KSS1, hits give low values
[24] = locus YGR052W, strain FMP48, hits give low values
[25] = locus YGR092W, strain DBF2, hits give low values
[26] = locus YHR030C, strain SLT2, hits give low values
[27] = locus YHR079C, strain IRE1, hits give low values
[28] = locus YHR082C, strain KSP1, hits give low values
[29] = locus YHR205W, strain SCH9, hits give low values
[30] = locus YIL147C, strain SLN1, hits give low values
[31] = locus YJL095W, strain BCK1, hits give low values
[32] = locus YJL128C, strain PBS2, hits give low values
[33] = locus YJL157C, strain FAR1, hits give low values
[34] = locus YJR016C, strain ILV3, hits give low values
[35] = locus YJR066W, strain TOR1 (second series), hits give low values
[36] = locus YJR066W, strain TOR1, hits give low values
[37] = locus YKL048C, strain ELM1, hits give low values
[38] = locus YKL067W, strain YNK1, hits give low values
[39] = locus YKL101W, strain HSL1, hits give low values
[40] = locus YKL193C, strain SDS22, hits give low values
[41] = locus YKL203C, strain TOR2, hits give low values
[42] = locus YLR113W, strain HOG1, hits give low values
[43] = locus YLR133W, strain CKI1, hits give low values
[44] = locus YLR403W, strain SFP1, hits give low values
[45] = locus YML070W, strain DAK1, hits give low values
[46] = locus YMR001C, strain CDC5, hits give low values
[47] = locus YMR205C, strain PFK2 (second series), hits give low values
[48] = locus YMR277W, strain FCP1, hits give low values
[49] = locus YNL006W, strain LST8, hits give low values
[50] = locus YNL020C, strain ARK1, hits give low values
[51] = locus YNL161W, strain CBK1, hits give low values
[52] = locus YNL183C, strain NPR1, hits give low values
[53] = locus YNL207W, strain RIO2, hits give low values
[54] = locus YNL222W, strain SSU72, hits give low values
[55] = locus YNL307C, strain MCK1 (second series), hits give low values
[56] = locus YOL078W, strain AVO1, hits give low values
[57] = locus YOL136C, strain PFK27, hits give low values
[58] = locus YOR061W, strain CKA2, hits give low values
[59] = locus YOR119C, strain RIO1, hits give low values
[60] = locus YOR231W, strain MKK1, hits give low values
[61] = locus YOR329C, strain SCD5, hits give low values
[62] = locus YPL031C, strain PHO85, hits give low values
[63] = locus YPL153C, strain RAD53, hits give low values
[64] = locus YPL204W, strain HRR25, hits give low values
[65] = locus YPL209C, strain IPL1, hits give low values
[66] = locus YPL256C, strain CLN2, hits give low values
[67] = locus YPR025C, strain CCL1, hits give low values
[68] = locus YPR106W, strain ISR1, hits give low values
[69] = locus YPR111W, strain DBF20, hits give low values
[70] = strain NNK1, hits give low values
[71] = strain TSCII, hits give low values

Cc1nnsc1C(=O)NNc1c(Cl)cccc1Cl
normalized growth [1]: 0.975 | normalized growth [2]: 0.974 | normalized growth [3]: 0.976 | normalized growth [4]: 0.977 | normalized growth [5]: 0.973 | normalized growth [6]: 0.979 | normalized growth [7]: 0.978 | normalized growth [8]: 0.993 | normalized growth [9]: 0.981 | normalized growth [10]: 0.982 | normalized growth [11]: 0.951 | normalized growth [12]: 0.985 | normalized growth [13]: 0.982 | normalized growth [14]: 0.986 | normalized growth [15]: 0.959 | normalized growth [16]: 0.933 | normalized growth [17]: 0.97 | normalized growth [18]: 0.98 | normalized growth [19]: 0.972 | normalized growth [20]: 0.98 | normalized growth [21]: 0.958 | normalized growth [22]: 0.981 | normalized growth [23]: 0.926 | normalized growth [24]: 1.02 | normalized growth [25]: 0.952 | normalized growth [26]: 1.02 | normalized growth [27]: 0.982 | normalized growth [28]: 1.02 | normalized growth [29]: 0.942 | normalized growth [30]: 0.981 | normalized growth [31]: 0.992 | normalized growth [32]: 0.926 | normalized growth [33]: 0.939 | normalized growth [34]: 0.984 | normalized growth [35]: 0.926 | normalized growth [36]: 1.05 | normalized growth [37]: 0.958 | normalized growth [38]: 0.948 | normalized growth [39]: 0.905 | normalized growth [40]: 0.98 | normalized growth [41]: 1.02 | normalized growth [42]: 0.844 (active) | normalized growth [43]: 0.939 | normalized growth [44]: 0.935 | normalized growth [45]: 0.927 | normalized growth [46]: 0.978 | normalized growth [47]: 0.941 | normalized growth [48]: 0.98 | normalized growth [49]: 0.993 | normalized growth [50]: 0.946 | normalized growth [51]: 0.979 | normalized growth [52]: 0.983 | normalized growth [53]: 0.988 | normalized growth [54]: 0.973 | normalized growth [55]: 0.948 | normalized growth [56]: 0.978 | normalized growth [57]: 0.927 | normalized growth [58]: 0.927 | normalized growth [59]: 1.01 | normalized growth [60]: 0.925 | normalized growth [61]: 0.977 | normalized growth [62]: 0.971 | normalized growth [63]: 0.949 | normalized growth [64]: 0.952 | normalized growth [65]: 0.973 | normalized growth [66]: 0.921 | normalized growth [67]: 0.975 | normalized growth [68]: 0.965 | normalized growth [69]: 0.976 | normalized growth [70]: 0.978 | normalized growth [71]: 0.977

Cc1cc(NNC(=O)c2ccccc2Cl)nc2c1c(C)nn2C
normalized growth [1]: 0.994 | normalized growth [2]: 0.989 | normalized growth [3]: 0.979 | normalized growth [4]: 0.979 | normalized growth [5]: 0.983 | normalized growth [6]: 0.987 | normalized growth [7]: 0.978 | normalized growth [8]: 0.994 | normalized growth [9]: 0.978 | normalized growth [10]: 0.978 | normalized growth [11]: 0.951 | normalized growth [12]: 0.99 | normalized growth [13]: 0.993 | normalized growth [14]: 0.976 | normalized growth [15]: 0.978 | normalized growth [16]: 0.938 | normalized growth [17]: 0.96 | normalized growth [18]: 0.98 | normalized growth [19]: 0.993 | normalized growth [20]: 0.987 | normalized growth [21]: 0.95 | normalized growth [22]: 0.973 | normalized growth [23]: 0.958 | normalized growth [24]: 1.01 | normalized growth [25]: 0.974 | normalized growth [26]: 1.07 | normalized growth [27]: 1.08 | normalized growth [28]: 1.05 | normalized growth [29]: 0.953 | normalized growth [30]: 0.984 | normalized growth [31]: 0.968 | normalized growth [32]: 0.966 | normalized growth [33]: 0.972 | normalized growth [34]: 0.988 | normalized growth [35]: 0.926 | normalized growth [36]: 1.08 | normalized growth [37]: 0.964 | normalized growth [38]: 0.958 | normalized growth [39]: 0.941 | normalized growth [40]: 0.985 | normalized growth [41]: 1.06 | normalized growth [42]: 0.93 | normalized growth [43]: 0.951 | normalized growth [44]: 0.968 | normalized growth [45]: 0.956 | normalized growth [46]: 0.992 | normalized growth [47]: 0.97 | normalized growth [48]: 0.986 | normalized growth [49]: 0.982 | normalized growth [50]: 0.973 | normalized growth [51]: 0.98 | normalized growth [52]: 1.03 | normalized growth [53]: 0.985 | normalized growth [54]: 0.989 | normalized growth [55]: 0.973 | normalized growth [56]: 0.978 | normalized growth [57]: 0.905 | normalized growth [58]: 0.94 | normalized growth [59]: 1.04 | normalized growth [60]: 0.978 | normalized growth [61]: 0.989 | normalized growth [62]: 0.97 | normalized growth [63]: 0.987 | normalized growth [64]: 0.945 | normalized growth [65]: 0.993 | normalized growth [66]: 1.05 | normalized growth [67]: 0.993 | normalized growth [68]: 0.999 | normalized growth [69]: 0.993 | normalized growth [70]: 0.998 | normalized growth [71]: 0.98
